Measured values reported in paper PMC5540273 (PLoS ONE, 2017).

tested on: INSR; conditions: concentration: 1 μM, replicates: in singlicate; n = 1
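Also: KINOMEscan kinase panel screen.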

Point of comparison: `COc1cc2ncn(-c3cc(OCCCc4ccccc4)c(C(N)=O)s3)c2cc1OC` [GSK205189], “%Inh” value 13%. Against it:
- COc1cc2ncn(-c3cc(OCc4ccncc4)c(C(N)=O)s3)c2cc1OC [GSK336313] — lower, 1%
- OCCCNc1nccc(-c2c(-c3cccc(C(F)(F)F)c3)nn3cc(C(F)(F)F)ccc23)n1 [GW630813] — lower, 0%
- Cc1ccc(Oc2ccc(Nc3ncnc4cc[nH]c34)cc2C)cn1 — lower, 11%
- COc1cc(Nc2nccc(N3CCC(NC(=O)C(C)c4ccc(Cl)cc4)C3)n2)cc(OC)c1OC (stereo not drawn) [GSK1379757] — lower, 0%
- Nc1nc(N)c2nc(-c3ccccc3)[nH]c2n1 [SKF-12778] — lower, 0%
- COc1cc(OC)cc(-c2cc3cnc(N)nc3nc2NC(=O)NC(C)(C)C)c1 — lower, 0%
- COc1cc2nccc(Nc3cccc(Oc4ccccc4)c3)c2cc1OC.Cl [GW284543] — lower, 4%
- CCn1c(-c2ccoc2)nc2cnccc21 [SB-733887] — higher, 96.3%
- CCn1c(-c2nonc2N)nc2ccccc21 [SB-693162/GW549034] — higher, 17%
- COC(=O)c1c(-c2ccccc2)c2cc(C)ccc2c(=O)n1Cc1ccccc1 — lower, 1%
- CCCNC(=O)Nc1ccc(Oc2ncnc3ccn(C)c23)cc1 — higher, 31%
- COc1ccc(-c2coc3ccc(-c4nnc(SCc5cccc(C#N)c5)o4)cc23)cc1 — higher, 20%
- CCC(=O)c1c(-c2ccccc2)c2cc(Cl)ccc2c(=O)n1Cc1cc(S(C)(=O)=O)n(CC(F)F)n1 — lower, 0%
- CN1C(=O)C(Nc2ccccc2)=C(c2ccccc2)C1=O [SB-300079] — higher, 22%
- Cc1ccccc1COc1cc(-n2cnc3cc(Cl)ccc32)sc1C(N)=O [GW813349] — lower, 3%
- COc1cc2ncn(-c3cc(OCc4ccncc4Br)c(C(N)=O)s3)c2cc1OC [GW854278] — lower, 1%
- O=C1NC(=O)C(c2ccccc2)=C1Nc1cccc(O)c1 [SB-390534] — lower, 0%
- Cc1cccc(-c2nc(Nc3ccc4c(cnn4C)c3)c3ccccc3n2)n1 [GW876731] — lower, 0%
- COc1ccc(CNC(=O)NC2CCN(c3ccnc(Nc4ccc(F)cc4)n3)C2)cc1 (stereo not drawn) [GSK1379706] — higher, 17%
- O=C(NCCNc1ccnc(Nc2ccc(F)cc2)n1)Nc1ccc2c(c1)OCO2 [GSK1379882] — lower, 7%
- CCS(=O)(=O)c1ccc(OC)c(Nc2ncc(-c3ccc(F)cc3)o2)c1.Cl [GW591947] — lower, 0%
- COC(=O)c1c(-c2ccccc2)c2cc(Br)ccc2c(=O)n1Cc1ccc(NC(=O)CCC(=O)O)cc1 — lower, 8%
- O=C(Nc1n[nH]c2cc(-c3ccccc3F)ccc12)C1CC1 [SB-733371] — lower, 0%
- Cc1nn2c(=O)cc(N3CCOCC3)nc2n1Cc1cccc(Cl)c1Cl [GSK2342769] — lower, 0%
- O=c1cc(N2CCOCC2)nc2n(Cc3ccc(F)c(Cl)c3)ccn12 [GSK2297099] — higher, 23%
- Cc1nnc(-c2ccc(C)c(-c3ccc(C(=O)O)cc3)c2)o1 [GW608005] — lower, 0%
- Cc1c(Cn2c(C)nn3c(=O)cc(N4CCO[C@H](C)C4)nc23)cccc1C(F)(F)F [GSK2373690] — lower, 0%
- Nc1ncnc2c1ncn2-c1cccc(F)c1 [SKF-97560] — lower, 9%
- Nc1ncnc2c1ncn2-c1ccc(Cl)cc1 [AH2635] — lower, 0%
- CC(C)(C)c1ccc(C(=O)Nc2cn3cc(-c4ccccc4)ccc3n2)cc1 — lower, 0%
- Nc1nc(-c2ccccc2F)c(-c2ccnc3ccccc23)s1 [GW560459] — higher, 94.4%
- CCC(=O)c1c(-c2ccccc2)c2cc(Cl)ccc2c(=O)n1Cc1cc(C(=O)NC2CC2)n(C)n1 — lower, 0%
- CCS(=O)c1ccc(-c2coc3ccc(-c4nnc(C)o4)cc23)cc1 (stereo not drawn) — lower, 1%
- COc1ccc(-c2cc3c(C)nc(N)nc3n([C@H]3CC[C@H](OCCO)CC3)c2=O)cn1 — higher, 24%
- O=C(Nc1ccc2c(c1)OCO2)NC1CCN(c2ccnc(NCc3ccc(F)cc3)n2)CC1 [GSK1379859] — higher, 45%
